Among the test systems are SR leukemia; RPMI-8226 leukemia; OVCAR-8 ovarian; OVCAR-5 ovarian; OVCAR-4 ovarian; SK-OV-3 ovarian; IGROV1 ovarian; OVCAR-3 ovarian; HS 578T breast; NCI/ADR-RES ovarian; T-47D breast; BT-549 breast; MDA-MB-435 melanoma; SW-620 colon; MCF7 breast; HCT-116 colon; HCC-2998 colon; KM12 colon; MDA-MB-468 breast.
Assay in all cases: NCI-60 one-dose screen, 48 h (100 = growth as untreated, 0 = no growth, -100 = all killed)
What all share (settings): 10 µM unless noted

Compounds without any hit were thinned out: in the full panel of roughly 83,000, 20% have a hit.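 48-hour exposure, single concentration, 96-well plates; percent growth endpoint where 0 means no net growth. Active: below 10.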 Unmarked numbers belong to inactive results. Calls of active or inactive are those of the source.

As for `COc1cc(/C=C2\C(=N)N=C(SCc3nc4ccccc4[nH]3)NC2=O)ccc1O`, the growth with SR leukemia was 88.5%; in the test on RPMI-8226 leukemia, 85%; in the test on OVCAR-8 ovarian, 101%; in the test on OVCAR-5 ovarian, 109%; with OVCAR-4 ovarian, 96.6%; in the test with SK-OV-3 ovarian, 103%. In addition, the growth is 106% with IGROV1 ovarian; 103% in the test with OVCAR-3 ovarian; 93.3% with HS 578T breast; 99% in the test on NCI/ADR-RES ovarian; 99.8% in the test on T-47D breast; 107% with BT-549 breast. Further, the growth with MDA-MB-435 melanoma is 99.7%; in the test with SW-620 colon, 95.6%; in the test with MCF7 breast, 93.7%; in the test on HCT-116 colon it was 99.8%; in the test on HCC-2998 colon it was 105%; in the test with KM12 colon, 106%. Besides, the growth in the test on MDA-MB-468 breast was 106%.

As to `COc1cc(C2CC(c3cc(OC)c(OC)c(OC)c3)=NN2c2ccccc2)ccc1OCc1ccc(C)cc1` (stereo not drawn), the growth with SR leukemia was 105%; in the test on RPMI-8226 leukemia, 102%; in the test on OVCAR-8 ovarian, 98%; in the test with OVCAR-5 ovarian, 105%; with OVCAR-4 ovarian, 89.2%; in the test on SK-OV-3 ovarian, 101%. For the same compound, the growth was 94.2% with IGROV1 ovarian; 101% in the test with OVCAR-3 ovarian; 94.5% with HS 578T breast; 101% with NCI/ADR-RES ovarian; 79.9% in the test with T-47D breast; 103% in the test on BT-549 breast. The growth in the test on MDA-MB-435 melanoma is 97%; in the test on SW-620 colon, 94.3%; in the test on MCF7 breast, 81.3%; in the test with HCT-116 colon, 80.6%; in the test on HCC-2998 colon, 110%; in the test with KM12 colon, 96.9%. Besides, in the test on MDA-MB-468 breast, the growth was 92.2%.

For `Cc1ccc(C(=O)CSc2nc3ccc(F)cc3c(=O)n2-c2ccc(Cl)cc2)cc1`, the growth with SR leukemia was 93.9%; in the test on RPMI-8226 leukemia it was 93.9%; in the test on OVCAR-8 ovarian it was 37.8%; with OVCAR-5 ovarian, 76.2%; in the test with OVCAR-4 ovarian, 31%; in the test on SK-OV-3 ovarian, 46%. For the same compound, the growth in the test on IGROV1 ovarian is 82.7%; in the test with OVCAR-3 ovarian it was 82.4%; with HS 578T breast it was -18.9% (active); with NCI/ADR-RES ovarian it was 28.3%; in the test on T-47D breast it was 96.5%; with BT-549 breast it was 1.44% (active). For the same compound, the growth with MDA-MB-435 melanoma was 76.1%; in the test with SW-620 colon, 75%; in the test with MCF7 breast, 65.2%; in the test on HCT-116 colon, 24.4%; in the test on HCC-2998 colon it was 81.3%; in the test with KM12 colon, 96.3%.

For `CCCCNC(=S)Nc1ccc(OCc2nc3ccccc3[nH]2)cc1`, the growth in the test with SR leukemia is 53.7%; in the test on RPMI-8226 leukemia it was 58.8%; in the test on OVCAR-8 ovarian, 59.3%; with OVCAR-5 ovarian, 86%; in the test with OVCAR-4 ovarian it was 57.2%; in the test with SK-OV-3 ovarian it was 113%. The growth is 78.6% with IGROV1 ovarian; 60.3% in the test on OVCAR-3 ovarian; 92.3% in the test on HS 578T breast; 65.9% in the test on NCI/ADR-RES ovarian; 45.3% with T-47D breast; 65.9% with BT-549 breast. In addition, the growth in the test with MDA-MB-435 melanoma is 49.6%; in the test with SW-620 colon, 91.5%; with MCF7 breast it was 46.5%; in the test with HCT-116 colon, 63.7%; in the test on HCC-2998 colon, 59.6%; in the test on KM12 colon, 1.01% (active). For the same compound, in the test with MDA-MB-468 breast, the growth was 69.6%.

With `COc1cc2oc(-c3cccc(C(=O)Nc4ccc(Cl)cc4)c3)cc(=O)c2c(OCCNC(=O)[C@@H](N)CCC(=O)O)c1OC`, the growth was 42.7% with SR leukemia; 25.5% in the test on RPMI-8226 leukemia; 73.7% in the test on OVCAR-8 ovarian; 76.9% in the test on OVCAR-5 ovarian; 91.9% in the test on OVCAR-4 ovarian; 88.8% in the test with SK-OV-3 ovarian. Further, the growth is 62.9% with IGROV1 ovarian; 113% in the test with OVCAR-3 ovarian; 88.9% in the test with HS 578T breast; 97.4% with NCI/ADR-RES ovarian; 73.7% with T-47D breast; 84.5% with BT-549 breast. The growth in the test on MDA-MB-435 melanoma is 88.6%; with SW-620 colon it was 106%; in the test on MCF7 breast, 61%; with HCT-116 colon, 58.7%; in the test on HCC-2998 colon it was 115%; in the test on KM12 colon it was 93.2%. In addition, in the test with MDA-MB-468 breast, the growth was 74.5%.

As to `CCC(C)(C)c1ccc(OCCCCN2CCN(c3ccncc3)CC2)cc1`, the growth with SR leukemia is -24.2% (active); in the test on RPMI-8226 leukemia, -31.3% (active); in the test with OVCAR-8 ovarian it was 67%; with OVCAR-5 ovarian, 69.2%; with OVCAR-4 ovarian, 56%; in the test with SK-OV-3 ovarian it was 32.3%. Moreover, the growth was 55.5% in the test with IGROV1 ovarian; 51.1% in the test on OVCAR-3 ovarian; 20.2% in the test on HS 578T breast; 59.7% in the test with NCI/ADR-RES ovarian; -41.6% (active) in the test on T-47D breast; 27% with BT-549 breast. Moreover, the growth in the test on MDA-MB-435 melanoma is 39.2%; in the test on SW-620 colon, 2.87% (active); in the test with MCF7 breast, -23.1% (active); in the test with HCT-116 colon it was 8.09% (active); in the test with HCC-2998 colon it was -5.55% (active); with KM12 colon, 37.4%.

For `O=C(c1ccc(OCCN2CCOCC2)cc1)C1[C@H](c2ccc(Cl)cc2)[C@@H](c2ccccc2)NC12C(=O)Nc1ccc(Br)cc12` (stereo partly drawn), the growth was -45.3% (active) in the test with SR leukemia; 9.08% (active) with RPMI-8226 leukemia; 28.6% with OVCAR-8 ovarian; 41.3% with OVCAR-5 ovarian; 50.3% in the test with OVCAR-4 ovarian; 37% with SK-OV-3 ovarian. Moreover, the growth in the test on IGROV1 ovarian is 22.6%; in the test with OVCAR-3 ovarian it was 29.5%; in the test with HS 578T breast, 57.2%; in the test on NCI/ADR-RES ovarian it was 18.4%; with T-47D breast it was 26.3%; in the test with BT-549 breast, 54.1%. Besides, the growth is 39.1% in the test on MDA-MB-435 melanoma; 37.3% in the test with SW-620 colon; 1.4% (active) with MCF7 breast; 4.57% (active) with HCT-116 colon; -41.2% (active) in the test on HCC-2998 colon; 11.7% in the test on KM12 colon.

Take `CN(C)c1nc(NCCNS(=O)(=O)c2ccc(C(=O)/C=C/c3ccc(C(F)(F)F)cc3)cc2)nc(Nc2ccc(F)cc2)n1`: the growth with SR leukemia was -26.2% (active); in the test on RPMI-8226 leukemia, 0.159% (active); in the test with OVCAR-8 ovarian, -62.1% (active); in the test on OVCAR-5 ovarian, -68.9% (active); in the test with OVCAR-4 ovarian it was 11.6%; with SK-OV-3 ovarian, 66%. Further, the growth is -40.6% (active) in the test on IGROV1 ovarian; -86.7% (active) with OVCAR-3 ovarian; 52.1% in the test with HS 578T breast; -54.3% (active) with NCI/ADR-RES ovarian; 15.7% in the test with T-47D breast; -71.2% (active) with BT-549 breast. The growth in the test with MDA-MB-435 melanoma was -81.1% (active); in the test with SW-620 colon, -77.1% (active); in the test on MCF7 breast, -78.6% (active); in the test with HCT-116 colon, -59.1% (active); with HCC-2998 colon, -95.7% (active); in the test with KM12 colon it was -78.9% (active).

These data come from PubChem BioAssay (NCI).
